# Values joined by “and” are separate entries in the source; they are usually repeats but may differ in a detail not shown here. Equal values may be shown once. Active and inactive are the calls of the source. Unless noted, how the calls were made is not given here.
# Columns and labels:
# [1] = system: Wnt5a (protein binding on small-molecule microarray); assay: small molecules binding Wnt5a protein – biophysical, small-molecule microarray, 635/667 nm fluorescence, primary screen (AID 1142); settings: 635 nm fluorescence, higher = more signal;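 further: fluorescence read at 667 nm with signal to noise per printed feature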
# [2] = ATP-based viability of Huh7 replicon cells – cell-based, CellTiter-Glo luminescence, basal, 48 h, cytotoxicity control for HCV replication inhibitor project, primary screen (AID 1143); settings: higher = more signal, called active from +8 up or from −8 down;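 further: Huh7 hepatoma cells carrying a hepatitis C replication reporter with no stimulus; test concentration not given here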
# [3] = Pseudomonas biofilm growth suppression – PAO1 strain, BacTiter-Glo luminescence, LB-PBS, primary screen (AID 1144); settings: P. aeruginosa PAO1 biofilm, 12 h, higher = more signal
# [4] = basal CRE-LacZ reporter activity in PC12 – cell-based, unstimulated, primary screen (AID 1145); settings: no forskolin, luminescence, 4.5 h, higher = more signal, called active from +8 up or from −8 down
# [5] = forskolin-driven CRE-LacZ activity in PC12 – cell-based, CRE-LacZ reporter, forskolin-stimulated, primary screen (AID 1146); settings: luminescence, 4.5 h, higher = more signal, called active from +8 up or from −8 down;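 further: PC12 cells with 6xCRE LacZ reporter stimulated by forskolin 10 µM; beta-galactosidase reporter signal reflecting CREB driven transcription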
# [6] = molecular target: Streptavidin (Streptomyces avidinii) (UniProt P22629); assay: compounds binding control protein streptavidin – biophysical, small-molecule microarray, 635/667 nm fluorescence, artefact control for SMM compound annotation, primary screen (AID 1147); settings: higher = more signal;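 further: signal reflects streptavidin binding to arrayed compounds as a control protein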
# Chain of Streptavidin (Streptomyces avidinii) (P22629 whole entry, looked up): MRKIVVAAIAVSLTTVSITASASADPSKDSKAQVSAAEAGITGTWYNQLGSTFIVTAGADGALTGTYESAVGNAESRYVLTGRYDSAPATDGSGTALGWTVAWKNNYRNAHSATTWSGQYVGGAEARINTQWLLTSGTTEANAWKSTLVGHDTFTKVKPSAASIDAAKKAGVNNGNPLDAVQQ
# [7] = probe aInhba binding on compound microarray – biochemical, small-molecule microarray, 635/667 nm fluorescence, primary screen (AID 1148); settings: higher = more signal;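 further: score merges 667nm spot fluorescence with signal-to-noise for antibody binding to printed compounds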
# [8] = molecular target: Torsin-1A (Homo sapiens) (UniProt O14656); assay: TOR1A wild-type binding on microarray – cell lysate, small-molecule microarray, lysate, 635/667 nm, primary screen (AID 1149); settings: COS7 hTOR1A-WT lysate, 635 nm fluorescence, higher = more signal
# Chain of Torsin-1A (Homo sapiens) (O14656 whole entry, looked up): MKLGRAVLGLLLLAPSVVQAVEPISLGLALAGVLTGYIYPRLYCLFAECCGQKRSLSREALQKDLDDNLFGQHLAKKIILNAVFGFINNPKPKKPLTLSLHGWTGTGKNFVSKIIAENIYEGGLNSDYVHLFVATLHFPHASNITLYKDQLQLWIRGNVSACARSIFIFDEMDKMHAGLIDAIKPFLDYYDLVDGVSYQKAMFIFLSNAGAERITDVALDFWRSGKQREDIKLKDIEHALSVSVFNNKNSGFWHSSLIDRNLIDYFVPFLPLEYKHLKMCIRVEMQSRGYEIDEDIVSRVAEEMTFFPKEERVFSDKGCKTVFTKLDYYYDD
# [9] = molecular target: Torsin-1A (Homo sapiens) (UniProt O14656); assay: torsin A mutant lysate binding on microarrays – cell lysate, small-molecule microarray, COS7 lysate, 635/667 nm fluorescence, primary screen (AID 1150); settings: COS7 hTOR1A mutant lysate, 635 nm fluorescence, higher = more signal;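 further: score pools 667 nm emission and signal to noise measuring lysate protein binding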
# [10] = system: Sonic hedgehog protein (Shh); assay: Sonic hedgehog microarray binding compounds – biochemical, small-molecule microarray, 635/667 nm fluorescence, primary screen (AID 1151); settings: 635 nm fluorescence, higher = more signal;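 further: Shh protein binding to compounds spotted on small-molecule microarray slides; score combines spot fluorescence intensity with signal-to-noise across triplicate slides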
# [11] = optical density shifts of acrAB sulA E. coli – strain DRC41, OD650, 48 h, E. coli filamentation inducer project, primary screen (AID 1152); settings: higher = more signal, called active from +8 up or from −8 down;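 further: E. coli MC1000 strain DRC41 lacking acrAB efflux pump and sulA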
# [12] = probe aLefty1 binding on compound microarray – biochemical, small-molecule microarray, 635/667 nm fluorescence, primary screen (AID 1153); settings: higher = more signal;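 further: score merges spot fluorescence with signal-to-noise ratio from the scanned slide images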
# [13] = plasmodial surface anion channel blockers, osmotic lysis – cell-based, P. falciparum Indochina, OD700, 1 h, primary screen (AID 1154); settings: P. falciparum Indochina infected RBC osmotic lysis, higher = more signal, called active from +8 up or from −8 down
# [14] = plasmodial surface anion channel blockers, osmotic lysis – cell-based, P. falciparum Indochina, OD700, 2 h, primary screen (AID 1155);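 further: lysis reports solute entry through the parasite surface anion channel PSAC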; settings: P. falciparum Indochina infected erythrocytes, higher = more signal, called active from +8 up or from −8 down
# [15] = changes in parasitized red cell lysis, either direction – P. falciparum Indochina, OD700, 3 h, PSAC antagonist project, primary screen (AID 1156); settings: P. falciparum-infected erythrocytes, osmotic lysis, higher = more signal, called active from +8 up or from −8 down
# [16] = plasmodial surface anion channel blockers, osmotic lysis – cell-based, P. falciparum Indochina, OD700, 18 h, primary screen (AID 1157); settings: P. falciparum Indochina infected erythrocytes, osmotic lysis OD700, 18 h; higher = more signal, called active from +8 up or from −8 down
# [17] = S6 kinase pathway phospho-S6 level changes – cell-based, A549, cytoblot, luminescence, serum-stimulated, primary screen (AID 1158); settings: 5 h, higher = more signal;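 further: serum-stimulated A549 lung adenocarcinoma cells; signal is phosphorylated S6 detected by cytoblot immunostaining with HRP secondary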
# [18] = molecular target: NADPH oxidase 2 (Homo sapiens) (UniProt P04839); assay: compounds shifting NOX2 Amplex Red fluorescence – cell-based, HEK293-NOX2, PMA-stimulated, NOX inhibitor project, primary screen (AID 1159); settings: 45 min, higher = more signal, called active from +8 up or from −8 down; further: test concentration not given here
# Chain of NADPH oxidase 2 (Homo sapiens) (P04839 whole entry, looked up): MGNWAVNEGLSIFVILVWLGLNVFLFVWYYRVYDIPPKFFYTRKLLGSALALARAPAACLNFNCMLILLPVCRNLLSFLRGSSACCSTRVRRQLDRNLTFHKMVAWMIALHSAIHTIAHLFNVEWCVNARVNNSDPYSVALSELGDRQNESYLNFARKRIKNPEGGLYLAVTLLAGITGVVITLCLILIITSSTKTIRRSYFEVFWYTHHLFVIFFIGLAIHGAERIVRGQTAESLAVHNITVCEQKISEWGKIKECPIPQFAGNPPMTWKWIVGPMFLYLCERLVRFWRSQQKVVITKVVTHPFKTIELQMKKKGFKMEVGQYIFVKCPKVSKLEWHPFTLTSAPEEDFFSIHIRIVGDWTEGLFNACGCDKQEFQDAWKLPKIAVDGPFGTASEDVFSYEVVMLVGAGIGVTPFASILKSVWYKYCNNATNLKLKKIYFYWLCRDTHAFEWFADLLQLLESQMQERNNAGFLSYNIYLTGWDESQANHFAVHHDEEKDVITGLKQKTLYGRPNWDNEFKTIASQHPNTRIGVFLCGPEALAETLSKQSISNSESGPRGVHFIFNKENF
# [19] = molecular target: NADPH oxidase 4 (Homo sapiens) (UniProt Q9NPH5); assay: compounds shifting NOX4 Amplex Red fluorescence – cell-based, HEK293-NOX4, tetracycline-induced, NOX inhibitor project, primary screen (AID 1160); settings: HEK293-NOX4, Amplex Red H2O2 fluorescence, 45 min; higher = more signal, called active from +8 up or from −8 down
# Chain of NADPH oxidase 4 (Homo sapiens) (Q9NPH5 whole entry, looked up): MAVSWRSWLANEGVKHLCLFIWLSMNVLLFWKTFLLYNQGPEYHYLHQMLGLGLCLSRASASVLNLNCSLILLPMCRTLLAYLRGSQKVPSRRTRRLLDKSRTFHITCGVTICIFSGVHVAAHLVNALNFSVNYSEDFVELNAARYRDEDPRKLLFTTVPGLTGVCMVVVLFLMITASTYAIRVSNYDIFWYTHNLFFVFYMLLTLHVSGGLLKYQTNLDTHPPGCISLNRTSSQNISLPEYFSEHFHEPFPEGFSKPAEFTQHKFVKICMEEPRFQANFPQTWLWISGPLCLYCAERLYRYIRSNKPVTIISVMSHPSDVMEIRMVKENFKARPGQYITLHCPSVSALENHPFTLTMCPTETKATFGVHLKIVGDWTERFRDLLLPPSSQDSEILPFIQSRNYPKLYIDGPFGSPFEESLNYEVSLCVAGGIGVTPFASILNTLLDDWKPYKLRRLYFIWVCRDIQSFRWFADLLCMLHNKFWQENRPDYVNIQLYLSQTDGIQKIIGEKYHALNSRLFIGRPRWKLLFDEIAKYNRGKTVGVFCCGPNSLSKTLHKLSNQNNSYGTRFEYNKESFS
# [20] = molecular target: NADPH oxidase 5 (Homo sapiens) (UniProt Q96PH1); assay: compounds shifting NOX5 Amplex Red fluorescence – cell-based, HEK293-NOX5, NOX inhibitor project, primary screen (AID 1161); settings: HEK293-NOX5, ionomycin, 45 min, higher = more signal
# Chain of NADPH oxidase 5 (Homo sapiens) (Q96PH1 whole entry, looked up): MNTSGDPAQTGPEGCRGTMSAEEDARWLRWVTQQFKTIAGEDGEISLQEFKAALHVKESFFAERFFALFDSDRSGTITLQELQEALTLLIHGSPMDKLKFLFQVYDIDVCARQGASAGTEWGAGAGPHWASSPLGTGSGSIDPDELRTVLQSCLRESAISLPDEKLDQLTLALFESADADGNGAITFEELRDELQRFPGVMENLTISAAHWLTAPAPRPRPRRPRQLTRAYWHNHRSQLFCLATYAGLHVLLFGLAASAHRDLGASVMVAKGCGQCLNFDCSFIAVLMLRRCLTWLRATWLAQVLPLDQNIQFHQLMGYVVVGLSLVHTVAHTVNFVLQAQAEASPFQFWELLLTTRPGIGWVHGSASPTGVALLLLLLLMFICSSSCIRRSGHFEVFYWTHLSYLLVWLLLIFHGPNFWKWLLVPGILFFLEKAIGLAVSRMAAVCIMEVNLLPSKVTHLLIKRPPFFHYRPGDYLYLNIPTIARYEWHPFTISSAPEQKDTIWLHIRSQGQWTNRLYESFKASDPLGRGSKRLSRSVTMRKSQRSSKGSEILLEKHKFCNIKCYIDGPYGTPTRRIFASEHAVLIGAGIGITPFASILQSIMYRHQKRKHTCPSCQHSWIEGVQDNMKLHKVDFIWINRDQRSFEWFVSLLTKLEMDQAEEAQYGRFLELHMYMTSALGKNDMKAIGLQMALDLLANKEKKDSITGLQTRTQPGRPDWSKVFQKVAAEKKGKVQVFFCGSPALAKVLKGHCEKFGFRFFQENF
Compound,composite z-score [1],z-score [2],z-score [3],z-score [4],z-score [5],composite z-score [6],composite z-score [7],composite z-score [8],composite z-score [9],composite z-score [10],z-score [11],composite z-score [12],z-score [13],z-score [14],z-score [15],z-score [16],z-score [17],z-score [18],z-score [19],z-score [20]
C=CC[C@@H](O)c1ccc(OCCO)cc1,-0.0578 and -0.579,-0.924 (inactive) and -0.105 (inactive),0.517 (inactive) and -0.242 (inactive),-0.431 (inactive) and 0.772 (inactive),-0.613 (inactive) and -0.949 (inactive),-1.47 and -0.878,-0.259 and -0.153,0.588 and -3.38,0.479 and -2.42,0.0925 and -0.262,1.23 (inactive) and 1.38 (inactive),-0.259 and -0.191,3.24 (inactive) and 1.36 (inactive),-0.971 (inactive) and -1.24 (inactive),-0.904 (inactive) and -0.902 (inactive),-2.02 (inactive) and -2.07 (inactive),2.74 and 0.965,-0.976 (inactive) and -0.495 (inactive),-0.354 (inactive) and -0.393 (inactive),-1.22 and -0.2
C[N+](C)(C)CCCCNC(=O)[C@@H]1C[C@@H]2C(=O)N[C@@H](CCCC[N+](C)(C)C)C(=O)N2[C@@H]1c1cccc(OCCO)c1,1.07 and 0.542,-0.219 (inactive) and 0.0262 (inactive),0.78 (inactive) and -0.351 (inactive),-0.264 (inactive) and 0.692 (inactive),-1.09 (inactive) and -0.277 (inactive),0.0255 and -0.695,-0.05 and -0.0413,2.06 and 0.536,2.17 and 1.72,2.31 and 2.25,0.185 (inactive) and 0.394 (inactive),-0.144 and 0.167,1.5 (inactive) and 1.02 (inactive),0.77 (inactive) and -0.108 (inactive),-1.61 (inactive) and -1.45 (inactive),0.252 (inactive) and -0.0932 (inactive),-0.519 and -0.437,-2.1 (inactive) and -1.99 (inactive),-2.58 (inactive) and -1.13 (inactive),-1.28 and -0.837
CCOC(=O)[C@@H]1CC2O[C@]23C[C@@H]1C(=O)N1CCC[C@@H]1[C@H]3O[Si](C)(C)C(C)(C)C (stereo not given in full),0.187 and -0.0017,-1.17 (inactive) and 0.553 (inactive),-0.377 (inactive) and 0.487 (inactive),-1.23 (inactive) and -0.414 (inactive),-0.217 (inactive) and 1.42 (inactive),-0.468 and -0.0735,-0.105 and 0.651,-0.36 and -0.384,-0.855 and -0.032,0.361 and 1.05,-1.1 (inactive) and -0.757 (inactive),-0.229 and -0.255,0.827 (inactive) and -0.309 (inactive),-0.168 (inactive) and 0.0095 (inactive),-0.03 (inactive) and -0.708 (inactive),0.134 (inactive) and -0.162 (inactive),-0.111 and -0.206,0.937 (inactive) and 0.661 (inactive),0.147 (inactive) and 5.07 (inactive),-2.39 and -0.882
C=CCN(C(=O)C1N(c2ccc(CCO)cc2)C(=O)C2C(C(=O)O)C3C=CC21O3)c1ccc(OC)cc1 (stereo not given),-0.416 and -0.717,-0.0172 (inactive) and -1.2 (inactive),-0.143 (inactive) and -1.34 (inactive),0.333 (inactive) and -1.97 (inactive),-0.0772 (inactive) and -0.526 (inactive),-0.683 and -1.98,-0.0066 and -0.311,-1.29 and -2.7,-0.584 and -1.23,-0.141 and -1.28,-0.0883 (inactive) and 1.76 (inactive),-0.147 and -0.216,2.34 (inactive) and 0.289 (inactive),0.752 (inactive) and -0.136 (inactive),-0.0787 (inactive) and -0.0798 (inactive),0.258 (inactive) and 0.284 (inactive),0.0631 and 2.4,1.27 (inactive) and -0.00582 (inactive),-1.05 (inactive) and -0.234 (inactive),2.64 and -0.701
COC(=O)c1c2oc(c1C(=O)OC)C(=O)N[C@@H](Cc1ccccc1)Cn1cc(nn1)C1(CCCCC1)NC(=O)N[C@H](CO)CC2,0.547 and 0.189,-0.237 (inactive) and -0.109 (inactive),-1.23 (inactive) and -0.509 (inactive),0.484 (inactive) and 3.25 (inactive),-0.635 (inactive) and -0.0904 (inactive),0.216 and 0.517,0.271 and -0.103,0.212 and 0.403,-0.0506 and 0.489,1.28 and 0.781,2.62 (inactive) and 1.74 (inactive),0.391 and 0.0455,1.36 (inactive) and 4.41 (inactive),0.431 (inactive) and 1.49 (inactive),0.557 (inactive) and 0.593 (inactive),0.454 (inactive) and 0.801 (inactive),0.427 and 0.173,0.432 (inactive) and 0.428 (inactive),1.67 (inactive) and -1.49 (inactive),0.922 and -2.52
C=C[C@H](OC)[C@@H](O)c1ccc(O)c(F)c1,-0.542 and -1.18,-0.217 (inactive) and -0.324 (inactive),-0.263 (inactive) and -1.21 (inactive),1.53 (inactive) and 0.353 (inactive),1.41 (inactive) and 0.473 (inactive),-1.42 and -1.09,-0.409 and -0.32,-1.55 and -3.36,-1.77 and -2.26,-1.28 and -0.249,-0.809 (inactive) and 0.573 (inactive),-0.266 and -0.148,-0.0463 (inactive) and 0.351 (inactive),0.125 (inactive) and 0.702 (inactive),-0.389 (inactive) and -0.0295 (inactive),-0.138 (inactive) and 0.403 (inactive),-0.141 and 0.723,-1.01 (inactive) and -0.872 (inactive),-0.137 (inactive) and -0.407 (inactive),0.0933 and -0.503
C=CCN(C(=O)C(c1cccs1)N(C(=O)/C=C\C(=O)O)c1ccc(CCO)cc1)C(C)(C)C (stereo not given),-0.156 and -1.27,-0.243 (inactive) and 0.38 (inactive),-0.638 (inactive) and 0.984 (inactive),-0.0859 (inactive) and 0.597 (inactive),0.332 (inactive) and -0.439 (inactive),-0.298 and -0.966,-0.154 and -0.227,-0.603 and -2.33,1.56 and -2.14,-0.754 and -1.36,0.381 (inactive) and -0.0974 (inactive),-0.134 and 0.0355,-0.274 (inactive) and -0.322 (inactive),-0.432 (inactive) and 0.0511 (inactive),-0.518 (inactive) and -0.338 (inactive),0.0097 (inactive) and 0.232 (inactive),1.36 and 0.123,0.0507 (inactive) and 0.27 (inactive),-0.86 (inactive) and -0.783 (inactive),0.274 and 0.335
C=CCN(CCCCC)C(=O)C1N(CCOCCO)C(=O)C2C(C(=O)O)C3C=CC21O3 (stereo not given),-1.49 and -0.76,0.41 (inactive) and -0.417 (inactive),1.73 (inactive) and 1.24 (inactive),0.866 (inactive) and 0.601 (inactive),0.17 (inactive) and -0.469 (inactive),-1.6 and -1.66,-0.278 and -0.3,-2.98 and -2.79,-0.411 and -1.26,-1.44 and -0.292,-0.657 (inactive) and -0.678 (inactive),-0.0518 and -0.0061,-0.326 (inactive) and 0.243 (inactive),-0.438 (inactive) and -0.392 (inactive),-0.661 (inactive) and -0.448 (inactive),0.0613 (inactive) and -0.159 (inactive),-0.192 and 0.359,0.347 (inactive) and 0.481 (inactive),-1.7 (inactive) and -1.87 (inactive),0.569 and 0.0493
CO[C@@H]1COC(=O)CC=C[C@H](C)COC(=O)[C@H](C)NC(=O)CC=C[C@H]1C,0.144,0.178 (inactive),0.213 (inactive),1.24 (inactive),-0.218 (inactive),0.477,-0.208,0.919,1.16,1.19,-0.762 (inactive),-0.344,-0.0875 (inactive),0.193 (inactive),0.599 (inactive),-0.138 (inactive),-0.677,2.01 (inactive),0.486 (inactive),-0.47
C[C@@H]1CC[C@H]2C(=O)NC[C@@H](O)CN2[C@H]1c1ccc(Br)cc1,-0.0755 and 0.0111,0.3 (inactive) and 0.139 (inactive),0.721 (inactive) and 0.543 (inactive),0.649 (inactive) and 0.108 (inactive),0.797 (inactive) and 0.187 (inactive),-0.161 and -0.289,-0.0762 and -0.128,0.0335 and 0.266,0.0464 and -0.352,0.264 and -0.0212,-1.08 (inactive) and -0.445 (inactive),-0.426 and -0.017,0.211 (inactive) and -0.0955 (inactive),-0.0378 (inactive) and 0.0974 (inactive),-0.114 (inactive) and -0.125 (inactive),-0.218 (inactive) and 0.0277 (inactive),0.53 and -0.753,-0.807 (inactive) and 0.12 (inactive),0.283 (inactive) and 0.229 (inactive),0.646 and 0.135
CO[C@@H]1C=CCC(=O)N2CCC[C@H]2C(=O)OC[C@H](C)C(=O)OC[C@H]1C,-0.0492,0.0002 (inactive),-0.789 (inactive),-0.113 (inactive),-0.192 (inactive),-0.69,-0.186,0.772,1.63,1.64,0.813 (inactive),-0.0536,-0.393 (inactive),-0.25 (inactive),-0.355 (inactive),0.0084 (inactive),0.0533,-0.773 (inactive),0.208 (inactive),0.221
